# The whole screen tested about 310,000 compounds, of which about 14,000 (4.5%) showed an effect of 50% or more. Effects have a minus sign here. Only a selection was taken, and strong results are over-represented in it overall.
# Molecular target: human ether-à-go-go-related gene (hERG) potassium channel (human, UniProt Q12809)
# Assay: primary screen, population patch clamp on CHO cells stably expressing hERG; higher = less effect of the substance
# 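Note: peak tail current of the secondary pulse compared with the same well before compound.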
# Chain of human ether-à-go-go-related gene (hERG) potassium channel (Q12809 whole entry, looked up): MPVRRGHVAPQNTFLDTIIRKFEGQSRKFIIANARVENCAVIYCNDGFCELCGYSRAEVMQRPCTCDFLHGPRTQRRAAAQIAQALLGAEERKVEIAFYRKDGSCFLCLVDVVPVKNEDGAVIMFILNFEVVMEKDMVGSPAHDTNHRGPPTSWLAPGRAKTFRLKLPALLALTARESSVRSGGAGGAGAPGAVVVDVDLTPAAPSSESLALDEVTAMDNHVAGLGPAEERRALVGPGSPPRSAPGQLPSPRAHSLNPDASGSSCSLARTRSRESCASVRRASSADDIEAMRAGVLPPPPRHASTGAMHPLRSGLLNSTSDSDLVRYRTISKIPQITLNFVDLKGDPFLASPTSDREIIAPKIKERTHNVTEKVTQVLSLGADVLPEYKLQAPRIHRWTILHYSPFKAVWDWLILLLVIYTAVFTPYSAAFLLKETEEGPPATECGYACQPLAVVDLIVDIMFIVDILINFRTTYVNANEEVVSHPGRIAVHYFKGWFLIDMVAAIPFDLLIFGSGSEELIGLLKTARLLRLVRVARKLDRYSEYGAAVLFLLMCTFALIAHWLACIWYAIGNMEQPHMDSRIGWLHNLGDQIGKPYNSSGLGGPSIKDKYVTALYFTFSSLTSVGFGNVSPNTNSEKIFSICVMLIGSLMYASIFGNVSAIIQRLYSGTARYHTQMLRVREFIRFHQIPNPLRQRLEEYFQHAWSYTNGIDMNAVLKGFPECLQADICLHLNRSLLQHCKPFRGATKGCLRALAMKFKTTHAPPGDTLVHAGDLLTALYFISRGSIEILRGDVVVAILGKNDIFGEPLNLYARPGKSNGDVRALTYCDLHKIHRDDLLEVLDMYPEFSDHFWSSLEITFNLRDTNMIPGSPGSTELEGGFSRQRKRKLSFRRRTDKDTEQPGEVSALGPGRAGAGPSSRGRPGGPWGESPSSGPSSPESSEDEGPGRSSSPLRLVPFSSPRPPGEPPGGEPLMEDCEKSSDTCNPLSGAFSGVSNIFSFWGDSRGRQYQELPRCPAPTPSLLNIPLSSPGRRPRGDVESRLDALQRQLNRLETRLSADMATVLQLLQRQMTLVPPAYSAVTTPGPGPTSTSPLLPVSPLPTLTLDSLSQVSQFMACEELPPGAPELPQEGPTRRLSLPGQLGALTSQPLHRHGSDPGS
row,SMILES,"hERG current change (%, negative = inhibition) at 10uM [%]"
1,CN1CCN(c2ccc(S(=O)(=O)N3CCOCC3)cc2NC(=O)CC(C)(C)C)CC1,8.55
2,Cc1ccc2nc(NCC(=O)O)nc(-c3ccccc3)c2c1,4.48
3,COc1cc(/C=C2/SC(=S)N(CCC(=O)Nc3ccccc3)C2=O)cc(OC)c1OC,13.8
4,CCC1(O)CC(C(=O)OC)=NN1C(=O)c1ccccc1 (stereo not shown),7.94
5,CN(C)CCN=Cc1c(O)n(Cc2ccc3c(c2)OCO3)c(=O)c2ccccc12,-13.8
6,Cc1ccc(OCc2cc(C(=O)NCC(C)(C)N3CCOCC3)no2)cc1C,-45.8
7,Cc1cccc(NC(=S)N(C)C2CCCCC2)c1,5.51
8,CCOc1ccccc1C(=O)N1CCC(n2nnc3cc(C)ccc32)CC1,-47.4
9,COc1ccc2c(c1)c(CC(=O)Nc1ccc(C)cc1)c(C)n2C(=O)c1ccc(Cl)cc1,-20.4
10,COc1ccc(/C=C(\NC(=O)c2ccccc2)C(=O)N2CCN(C)CC2)cc1OC,20
11,COc1cc(NC(=O)Cn2nc(C(F)(F)F)c(Br)c2C)cc([N+](=O)[O-])c1,27.7
12,CN(C)C(=O)c1cc(C(=O)c2ccc(F)cc2Cl)c[nH]1,11.4
13,CNC(=S)N/N=C/c1cccc(OCc2ccccc2F)c1,18.3
14,COc1cc(CN2CCN(Cc3ccc4cc(F)ccc4n3)CC2CCO)cc(OC)c1 (stereo not shown),-64.4
15,Cc1ccc(-c2c[n+](Cc3ccc(Cl)c(Cl)c3)c3n2CCC3)cc1.[Cl-],-68.9
16,COc1cc(C(=S)N2CCOCC2)ccc1OS(=O)(=O)c1ccccc1[N+](=O)[O-],-1.24
17,CC(=O)Nc1ccc(NC(=O)CSc2nnc3ccc(-c4cccnc4)nn23)cc1,19.8
18,O=C(COC(=O)c1cc([N+](=O)[O-])ccc1N1CCOCC1)Nc1c(Cl)cccc1Cl,-5.53
19,O=C(COC(=O)c1ccc(S(=O)(=O)C(F)F)cc1)Nc1ccccc1C(=O)NC1CC1,11.5
20,Cc1cccc(C(=O)NCC(=O)N2CCN(S(=O)(=O)/C=C/c3ccccc3)CC2)c1,-18.5
21,CCOc1ccc(OCc2ccc(C(=O)N(CC)CC)cc2)cc1,2.22
22,Cc1cccc(-c2nnc(NC(=O)c3cccs3)s2)c1,-21.7

row,SMILES,"hERG current change (%, negative = inhibition) at 10uM [%]"
1,O=C(/C=C/c1ccc(Cl)c([N+](=O)[O-])c1)Nc1cccnc1,-17.3
2,N#Cc1ccccc1NC(=O)CN1CCN(Cc2ccccc2)CC1,-60.1
3,O=C(CCCc1nc2ccccc2s1)N1CCN(S(=O)(=O)c2cccs2)CC1,-11.9
4,Cl.OC(COc1ccc(F)cc1)CN1CCN(c2ccccc2F)CC1 (stereo not shown),-66.6
5,CCn1c(COc2ccccc2)nnc1SCc1ccc(C#N)cc1,-54.1
6,CN1CCN(c2ccc(NC(=S)NC(=O)c3cccc4c(Br)cccc34)cc2)CC1,16.2
7,CC(c1nc2ccccc2n1Cc1ccccc1)N1CCCCC1 (stereo not shown),-65
8,CCc1nc2c(c(=O)c3ccccc3n2C)c(=O)n1CCc1ccc(OC)cc1,-74.9
9,Cc1cccc2cc(C#N)c(N3CCN(C)CC3)nc12,-46
10,COCCNC(=O)C(=O)NCC1OCCN1S(=O)(=O)c1ccc(C)cc1 (stereo not shown),15.7
11,Cc1ccccc1C(=O)N1CCN(c2ccc(NC(=O)c3cccs3)cc2)CC1,4.97
12,CCC(C)N1C(=O)N(C)C2NC(=O)NC21 (stereo not shown),-2.9
13,O=C1N=C(N2CCN(c3ccccc3)CC2)SC1Cc1ccccc1 (stereo not shown),-66.4
14,Cc1n[nH]c(=S)n1/N=C/c1ccc(Br)o1,12.5
15,Br.CCCc1nnc2n1N=C(c1ccc([N+](=O)[O-])cc1)CS2,-38.6
16,CC(=O)c1c(C)n(CCCOC(C)C)c2ccc(O)cc12,-30.4
17,O=C(Cc1noc2ccccc12)Nc1ccccn1,6.57
18,CN(C)/C=C(\C(=O)c1ccc(F)cc1F)c1nnnn1-c1ccccc1,21.1
19,COc1ccc(CC(=O)Nc2c(C(=O)N3CCN(c4ccccc4OC)CC3)oc3ccccc23)cc1OC,-24.4
20,Cc1ccc2c(c1)C1CN(C)CCC1N2C(=O)CCCN1C(=O)c2cccc3cccc(c23)C1=O (stereo not shown),-57.4
21,CC(=O)Nc1ccc(OCC(O)CN2CCN(c3cccc(Cl)c3)CC2)cc1 (stereo not shown),-25.2
22,COc1ccc(Nc2nc(N)nc(CN3CCC(C)CC3)n2)cc1,-75.4

row,SMILES,"hERG current change (%, negative = inhibition) at 10uM [%]"
1,CCOc1ccc(Cl)cc1S(=O)(=O)NC1CCCC1,-3.26
2,Br.Cn1c(=N)n(CC(=O)c2ccc(Br)cc2)c2ccccc21,-41
3,COc1cc(CN2CCC(n3nccc3NC(=O)CCCc3ccccc3)CC2)ccc1O,-31.1
4,CN(Cc1nc2ccccc2c(=O)[nH]1)CC(O)COCc1ccco1 (stereo not shown),-13.9
5,COc1ccc(N2CCN(CCNC(=O)Nc3ccc(C)c(Cl)c3)CC2)cc1,15.9
6,O=C(c1cc(-c2ccccc2)nc2ccccc12)N1CCN(c2ccccn2)CC1,-27.6
7,CCOCCn1c(CN2CCN(c3cccc(Cl)c3)CC2)nc2c1c(=O)n(C)c(=O)n2C,-55
8,COc1ccc(N(C(=O)c2cnsn2)C(C(=O)NC2CCCCC2)c2ccncc2)cc1 (stereo not shown),-26.7
9,CCN(CC)CCCNC(=O)Cn1cnc2sc(C)c(S(=O)(=O)N3CCC(C)CC3)c2c1=O,11.1
10,CC(=O)Nc1sc2c(c1CN1CCN(c3ccc(F)cc3)CC1)CCCC2,-6.73
11,CC1CCN(CCCNC(=O)c2ccc3c(=O)n(Cc4ccc(Cl)cc4)c(=S)[nH]c3c2)CC1,-68.4
12,COc1ccc(NC(=O)COC(=O)Cc2c(F)cccc2Cl)cc1,-0.319
13,O=C(NC(=S)Nc1ccc(CN2CCOCC2)cc1)c1ccc(-c2cccc(Cl)c2)o1,7.11
14,N#Cc1ccc(N2CCOCC2)c([N+](=O)[O-])c1,-21.7
15,Oc1ccccc1C(=S)N1CCN(C(=S)c2ccccc2O)CC1,18.4
16,CCC1CCc2sc(C(=O)NCc3ccccn3)cc2C1 (stereo not shown),-3.79
17,CN1C(=O)/C(=C/c2ccc(OCc3ccc(C(=O)O)cc3)c(Cl)c2)NC1=S,20.4
18,Cn1c(SCc2ccc(Br)cc2)nc2c(c1=O)SCC2,-18.6
19,CCN1CCN(C(c2cccc(OC)c2)c2sc3nc(C)nn3c2O)CC1 (stereo not shown),19.7
20,Cc1[nH]n(-c2ccccc2)c(=O)c1/C=N/NC(=O)c1ccccc1F,2.32
21,CCc1cc2c3c(c1)C1(C(=O)N3C(C)(C)CC2C)C(C#N)=C(N)N2C(=C1C#N)Nc1ccccc12 (stereo not shown),-1.49
22,Br.N=c1n(CCc2ccccc2)c2ccccc2n1Cc1ccccc1F,-62.6

row,SMILES,"hERG current change (%, negative = inhibition) at 10uM [%]"
1,O=C(CN(Cc1ccccc1)S(=O)(=O)c1ccccc1)NC1CC1,-3.03
2,COC(=O)c1ccc(C(c2c(N)n(Cc3ccccc3)c(=O)n(C)c2=O)N2CCOCC2)cc1 (stereo not shown),-57.9
3,O=C(NCCS(=O)(=O)N1CCN(c2ccccc2F)CC1)c1cc(=O)c2ccccc2o1,15
4,COc1cccc(-n2c(SCC(N)=O)nnc2-c2ccco2)c1,13.7
5,Cn1c(CCNC(=O)c2ccco2)nc2cc(NS(=O)(=O)c3ccccc3)ccc21,-6.01
6,O=C(c1cc(COc2ccc(F)cc2Cl)on1)N1CC[C@@H]2CCCC[C@H]2C1,12.6
7,CCOC(=O)C1CCN(C2=NC(=O)/C(=C/c3ccccc3OC)S2)CC1,-22.9
8,Cc1cccc(C(=O)O/N=C2/CC3CCC2(C)C3(C)C)c1 (stereo not shown),-11
9,O=C(NCc1cccnc1)c1sc2cc(Cl)ccc2c1Cl,-55.4
10,CCc1cccc(OCCCCN(CC)CC)c1,-37.9
11,O=S(=O)(Cc1cc(-c2ccccc2Cl)no1)c1ccccc1,-51
12,CS(=O)(=O)Nc1ccc(C2=NN(C(=O)c3ccco3)C(c3ccco3)C2)cc1 (stereo not shown),-72.3
13,Cc1ccc(/C=C/C(=O)N2CCCC(C)C2)cc1 (stereo not shown),-8.25
14,Cc1cc(N2CCN(Cc3cn(C)nc3-c3cccc(Cl)c3)CC2)cc(C)n1,-65
15,Cc1cc(C)c[n+](CC(=O)c2c(C)cc(C)c([N+](=O)[O-])c2C)c1.[Br-],-68.6
16,N#Cc1c(NC(=O)CCN2C(=O)c3ccccc3C2=O)oc(-c2ccccc2)c1-c1ccccc1,-11.7
17,CC(=O)N1CCN(c2cc(N3CCc4ccccc4C3)c(F)cc2[N+](=O)[O-])CC1,-41.3
18,CCOC(=O)N1CCN(CC(=O)Nc2ccc(F)cc2F)CC1,-28.6
19,CCCCOC(=O)c1ccc(Nc2ccc([N+](=O)[O-])cn2)cc1,14.5
20,c1ccc(Nc2ccccn2)nc1,7.19
21,COc1ccc(OCC(=O)NCCCN2CCOCC2)cc1,10.7
22,Cc1nc(C(=O)Nc2ccc(F)cc2)nn1-c1ccc([N+](=O)[O-])cc1,-67.4
